Results taken from PubChem BioAssay (NCATS).
“And” between values parts separate entries of the source, which are not always exact repeats. Equal entries are not always repeated. Results filed as inconclusive are left out. The source made the active and inactive calls. Unless noted, calls come from the whole dose curve; as a rule, active = well fitted curve in the direction sought with a large enough effect; inconclusive = small, poorly fitted or top-dose-only effect, or another doubt; inactive = no such curve, though single readings can be large; an effect the other way counts as inactive or inconclusive. Residues, ends and D or L forms follow the SMILES beside them.

Columns and labels:
[1] = system: Zika virus NS2B-NS3 protease; experiment: Primary screen GU AMC qHTS for Zika virus inhibitors (AID 1347154);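 note: 0% = no-inhibitor control and -100% = no-enzyme control; nearly all actives have a fitted effect of over 70% in size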
Method in brief: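 Fluorogenic AMC-substrate cleavage by noncovalent NS2B-NS3 protease complex (25 nM, pH 8.0 Tris buffer with Tween 20) followed for 15 minutes at room temperature (~20% conversion). Percent inhibition from ex340/em450 signal change, fitted by 4-parameter Hill equation.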

[2] = Primary qHTS for small molecule stabilizers of the endoplasmic reticulum resident proteome: Secreted ER Calcium Modulated Protein (SERCaMP) assay (AID 1508630); note: % is set by controls: 0 for no effect and ±100 for the full control effect
Method in brief: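 GLuc-SERCaMP-expressing SH-SY5Y cells, pretreated 16 h with compound, are challenged with thapsigargin to empty ER calcium stores; after 4 h, coelenterazine is added directly to the medium and luminescence is imaged.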

[3] = molecular target: Glucocorticoid receptor (Homo sapiens) (UniProt P04150); experiment: GR-GFP Redistribution (AID 450;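 active = compounds whose dose series gives a full or clear partial fitted curve of increased nuclear translocation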; note: potency is the fitted concentration of half-maximal effect); settings: U2OS GR-GFP nuclear translocation, laser cytometry, 2 h
[4] = molecular target: 3',5'-cyclic-AMP phosphodiesterase 4B (Homo sapiens) (UniProt Q07343); experiment: qHTS Assay for Inhibitors of PDE-IV (AID 607; active = well fitted activation curve with a large enough effect in the main read-out, with a control signal flat, not every such curve was filed as active; note: % of control where 0% means no effect)
Method in brief: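 Live HEK293 cells with a modified cyclic nucleotide-gated (CNG) channel report intracellular cAMP via membrane-potential dye fluorescence (ex 535/em 590 nm). Endogenous PDE-IV was targeted. Compounds were tested at up to 22.9 uM final; RO 20-1724 100 uM served as control.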

[5] = qHTS Assay for Lipid Storage Modulators (AID 1519; calls by dose curve); settings: Drosophila S3 cells, BODIPY lipid droplet/cell ratio, laser cytometry, cells loaded with oleic acid; for activity change, negative = inhibition: at 57.5 µM (top of the series)
Method in brief: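 Cells seeded at 5,000 per well were treated with compounds over a concentration series and loaded with oleic acid (400 uM, as added). Lipid droplet fluorescence (488 nm excitation, 500-530 nm channel) was read by laser-scanning cytometry and normalized to 20 uM Triacsin C.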

[6] = molecular target: DNA dC->dU-editing enzyme APOBEC-3G (Homo sapiens) (UniProt Q9HC16); experiment: qHTS for inhibitors of Vif-A3G interactions: Validation (AID 588379); note: 0% is about no effect
Method in brief: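 HeLa cells stably expressing Vif and A3G-eYFP, 700 cells/well, incubated overnight at 37 deg C, then exposed to compound overnight at 37 deg C. Inhibition of Vif-mediated degradation read as increased yellow fluorescence (Ex 488/Em 500-530) by laser-scanning cytometry.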

[7] = molecular target: Ubiquitin carboxyl-terminal hydrolase 1 (Homo sapiens) (UniProt O94782); experiment: Inhibitors of USP1/UAF1: Pilot qHTS (AID 504865);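 note: rhodamine fluorescence freed from ubiquitin-rhodamine substrate followed over time; top concentration of the series differs between compounds; % is set by controls: 0 for no effect and ±100 for the full control effect; nearly all actives have a fitted effect of over 35% in size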
Method in brief: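 Kinetic fluorescence assay: 1nM USP1/UAF1, 15 min compound preincubation, then 150nM Ub-Rho; 480/540 nm.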

[8] = molecular target: Cytochrome P450 1A2 (Homo sapiens) (UniProt P05177); experiment: p450-cyp1a2 (AID 410; calls by dose curve; note: potency is the fitted concentration of half-maximal effect)
Method in brief: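 20nM CYP1A2 with 100uM Luciferin-ME (at Km) in 100mM KPO4; compound preincubated 10 min, NADPH regeneration added, 60 min at room temperature. Luciferin quantified by luminescence after detection reagent; normalized to 57 uM furafylline.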

[9] = molecular target: Glucocorticoid receptor (Homo sapiens) (UniProt P04150); experiment: GR-EFC Redistribution (AID 451; calls by dose curve; note: potency is the fitted concentration of half-maximal effect); settings: CHO-K1 GR-EFC translocation, beta-gal luminescence, 2 h
Method in brief: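 Translocation of GR-ED fusion to nuclear EA restores b-gal, read by luminescence after 1 h room-temperature detection. Engineered CHO-K1 biosensor cells, 1,000/well, exposed 2 h at 37 C to titrations up to 46 uM final.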

[10] = molecular target: Cytochrome P450 3A4 (Homo sapiens) (UniProt P08684); experiment: qHTS Assay for Activators of Cytochrome P450 3A4 (AID 885); note: nearly all actives have a fitted effect of over 65% in size
Method in brief: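 Quantitative HTS format: compounds preincubated with 20nM human CYP3A4 and Luciferin-PPXE substrate at KM, reaction started by NADPH regeneration, stopped after 60 min, luciferase luminescence read 20 min later.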

[11] = molecular target: Mitogen-activated protein kinase 10 (Mus musculus) (UniProt Q61831); experiment: JNK3 AlphaScreen Assay (AID 530; active = well fitted curve in either direction with a large enough effect, not every such curve was filed as active;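 note: kinase came from lysate of stimulated human HepG2 cells; signal reports phosphorylation of biotinylated GST-cJun 1-79 at Ser73 with 10 µM ATP; % is set by controls: 0 for no effect and ±100 for the full control effect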)
Method in brief: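 Compound titrations were preincubated 15 minutes at room temperature with substrate, antibody and pre-activated JNK3-containing HepG2 lysate. Reactions were started with 10 uM ATP and stopped with EDTA-containing bead buffer for AlphaScreen detection.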

[12] = AP1 Signaling Pathway (AID 357; active = well fitted curve in either direction with a large enough effect, not every such curve was filed as active;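 note: ME-180 reporter cells stimulated with EGF at its EC50 level; % is set by controls: 0 for no effect and ±100 for the full control effect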); settings: ME-180 AP-1-bla reporter, EGF-induced, beta-lactamase ratio, 5 h; at 38 µM (top of the series)
Method in brief: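 Read-out was the 460nm/530nm emission ratio (excitation 405nm) after CCF4 loading for 2.5 hours at room temperature. Cells carried an AP-1-driven beta-lactamase reporter, were stimulated with EC50 EGF plus compound for 5 hours, and AC50 values came from titrations.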

[13] = NFAT Signaling Pathway (AID 444; active = well fitted curve in either direction with a large enough effect, not every such curve was filed as active;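 note: carbachol stimulus at about its EC50 of 1 µM final; % is set by controls: 0 for no effect and ±100 for the full control effect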); settings: Jurkat NFAT-bla M1, carbachol, beta-lactamase ratio, 5 h; at 38 µM (top of the series)
Method in brief: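 Read-out: CCF4 FRET ratio (460 nm/530 nm) after 1 h RT dye loading, used for %activity and AC50 from titration series. Cells: Jurkat NFAT-β-lactamase/M1 line, treated with compound plus 1 uM carbachol for 5 h, 37 °C.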

[14] = Stat Signaling Pathway (AID 446; active = well fitted curve in either direction with a large enough effect, not every such curve was filed as active); settings: ME-180 (cervical carcinoma) SIE beta-lactamase reporter, IL-6 stimulated, 5 h; at 38 µM (top of the series)
Method in brief: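 IL-6/STAT signaling read in ME-180 cells via an SIE beta-lactamase reporter. Stimulus was 40 pM IL-6 (its AC50) for 5 hrs, so both activation and inhibition register.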

[15] = molecular target: Guanine nucleotide-binding protein G(i) subunit alpha-1 (Homo sapiens) (UniProt P63096); experiment: qHTS Assay for Inhibitors of RGS12 GoLoco Motif Activity (Green Fluorophore) (AID 879);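 note: 0% = labeled peptide with Gαi1 and full inhibition = labeled peptide alone without protein; negative values mean loss of peptide binding seen as reduced polarization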
Method in brief: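 Fluorescence polarization assay: 50 nM Gαi1 with 10 nM FITC-labeled RGS12 GoLoco peptide in 10 mM Tris pH 7.5, 150 mM NaCl, 0.1 mM GDP, 0.05% NP40, 10 min at room temperature with compound.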

[16] = molecular target: Cytochrome P450 2C19 (Homo sapiens) (UniProt P33261); experiment: qHTS Assay for Inhibitors and Substrates of Cytochrome P450 2C19 (AID 899); note: potency is the fitted concentration of half-maximal effect; nearly all actives have a fitted effect of over 60% in size
Method in brief: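 5nM enzyme + 10uM Luciferin-H EGE (=KM), 50mM KPO4; cpd pin-transferred, 10 min 37C; NADPH regen, 60 min 37C; stopped w/ luciferin detection reagent, 20 min; luminescence. Normalized to 57uM ketoconazole (AC100).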

[17] = molecular target: Pyruvate kinase (Leishmania mexicana) (UniProt Q27686); experiment: qHTS Validation Assay for Inhibitors of Leishmania Mexicana Pyruvate Kinase (AID 945);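 note: 0% = DMSO only neutral control wells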
Method in brief: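 An endpoint luciferase assay: 0.2 nM LmPYK E451W turns over 0.5 mM PEP with 0.1 mM ADP for 1 h at room temperature, pH 7.2, before PKLight addition. Values are normalized to DMSO-only wells.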

[18] = molecular target: Alpha-galactosidase A (Homo sapiens) (UniProt P06280); experiment: Counterscreen for Glucocerebrosidase Inhibitors: qHTS Assay for Human alpha-Galactosidase at pH 4.5 (AID 992); note: 0% is about no effect
Method in brief: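 Read-out is 4-methylumbelliferone fluorescence (365 nm excitation, 440 nm emission) after a pH 10 NaOH/glycine stop. Reactions held 2 nM enzyme and 80 uM substrate at pH 4.5 for 20 min at room temperature.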

[19] = molecular target: alpha-glucosidase (Oryza sativa, rice) (UniProt Q653V4); experiment: Counterscreen for Glucocerebrosidase Inhibitors: qHTS Assay for Rice alpha-Glucosidase at pH 5.0 (AID 997);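 note: 0% = full activity with enzyme and -100% = basal without enzyme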
Method in brief: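 Rice alpha-glucosidase (4 nM final) with 400 uM 4-methylumbelliferyl-alpha-D-glucopyranoside in citrate buffer pH 5.0, 20 min at room temperature, stopped at pH 10; fluorescence 365/440 nm, compounds 0.7 nM–77 uM, AC50 from Hill fits.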

[20] = molecular target: Cytochrome P450 2D6 (Homo sapiens) (UniProt P10635); experiment: qHTS Assay for Inhibitors and Substrates of Cytochrome P450 2D6 (AID 891); note: potency is the fitted concentration of half-maximal effect; nearly all actives have a fitted effect of over 60% in size
Method in brief: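 Human CYP2D6 (5 nM) with 30 uM Luciferin-ME EGE (at Km) in 100 mM KPO4, compound preincubated 10 min, then NADPH regeneration system for 60 min at room temperature. Luciferin read by luminescence; normalized to 1.43 uM quinidine.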

[21] = measured here: cell count channel max response
[22] = measured here: lipid channel max response

Sequence of DNA dC->dU-editing enzyme APOBEC-3G (Homo sapiens) (Q9HC16 whole entry, looked up): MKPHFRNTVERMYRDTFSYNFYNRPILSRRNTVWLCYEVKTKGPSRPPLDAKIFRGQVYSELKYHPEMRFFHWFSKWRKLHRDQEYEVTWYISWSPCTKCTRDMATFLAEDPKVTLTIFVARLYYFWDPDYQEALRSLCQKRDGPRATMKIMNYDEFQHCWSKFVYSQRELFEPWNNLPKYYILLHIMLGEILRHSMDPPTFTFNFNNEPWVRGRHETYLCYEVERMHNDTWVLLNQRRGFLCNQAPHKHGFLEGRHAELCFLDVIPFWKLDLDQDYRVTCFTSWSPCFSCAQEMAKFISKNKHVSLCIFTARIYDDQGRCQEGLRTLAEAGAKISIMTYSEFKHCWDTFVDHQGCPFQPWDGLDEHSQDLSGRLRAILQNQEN
Sequence of 3',5'-cyclic-AMP phosphodiesterase 4B (Homo sapiens) (Q07343 whole entry, looked up): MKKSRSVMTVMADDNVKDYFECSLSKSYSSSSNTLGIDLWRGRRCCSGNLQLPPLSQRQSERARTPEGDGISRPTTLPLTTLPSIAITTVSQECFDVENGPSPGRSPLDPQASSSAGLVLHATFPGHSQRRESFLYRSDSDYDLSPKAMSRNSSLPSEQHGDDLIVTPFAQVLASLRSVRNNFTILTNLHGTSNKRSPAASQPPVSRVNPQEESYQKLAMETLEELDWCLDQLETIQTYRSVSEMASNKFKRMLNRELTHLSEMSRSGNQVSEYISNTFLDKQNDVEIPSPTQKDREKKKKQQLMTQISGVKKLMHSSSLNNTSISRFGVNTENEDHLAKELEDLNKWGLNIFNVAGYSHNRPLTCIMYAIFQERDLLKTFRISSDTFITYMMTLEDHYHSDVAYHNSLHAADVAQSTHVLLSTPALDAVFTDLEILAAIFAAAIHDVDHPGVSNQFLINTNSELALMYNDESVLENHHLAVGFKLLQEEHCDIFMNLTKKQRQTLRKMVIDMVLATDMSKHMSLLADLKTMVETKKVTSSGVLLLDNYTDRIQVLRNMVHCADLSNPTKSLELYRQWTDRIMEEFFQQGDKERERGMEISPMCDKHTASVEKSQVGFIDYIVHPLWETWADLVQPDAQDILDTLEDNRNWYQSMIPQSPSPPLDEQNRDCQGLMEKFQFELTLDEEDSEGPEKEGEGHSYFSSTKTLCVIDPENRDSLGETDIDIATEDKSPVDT
Sequence of Cytochrome P450 2C19 (Homo sapiens) (P33261 whole entry, looked up): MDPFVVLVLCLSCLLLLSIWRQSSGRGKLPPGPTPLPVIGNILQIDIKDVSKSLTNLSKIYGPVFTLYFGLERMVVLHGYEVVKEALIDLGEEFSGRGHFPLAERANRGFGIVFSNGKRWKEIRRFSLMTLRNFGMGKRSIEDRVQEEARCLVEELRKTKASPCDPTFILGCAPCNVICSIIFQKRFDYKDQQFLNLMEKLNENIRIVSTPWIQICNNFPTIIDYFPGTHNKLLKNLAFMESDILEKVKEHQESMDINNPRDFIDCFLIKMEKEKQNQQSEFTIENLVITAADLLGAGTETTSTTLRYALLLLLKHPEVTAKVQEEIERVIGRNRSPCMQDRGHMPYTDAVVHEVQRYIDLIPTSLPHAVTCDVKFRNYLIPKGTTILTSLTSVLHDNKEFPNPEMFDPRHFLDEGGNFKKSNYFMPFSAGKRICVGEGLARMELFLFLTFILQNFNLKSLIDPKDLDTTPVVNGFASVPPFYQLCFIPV
Sequence of Pyruvate kinase (Leishmania mexicana) (Q27686 2-499 E452W): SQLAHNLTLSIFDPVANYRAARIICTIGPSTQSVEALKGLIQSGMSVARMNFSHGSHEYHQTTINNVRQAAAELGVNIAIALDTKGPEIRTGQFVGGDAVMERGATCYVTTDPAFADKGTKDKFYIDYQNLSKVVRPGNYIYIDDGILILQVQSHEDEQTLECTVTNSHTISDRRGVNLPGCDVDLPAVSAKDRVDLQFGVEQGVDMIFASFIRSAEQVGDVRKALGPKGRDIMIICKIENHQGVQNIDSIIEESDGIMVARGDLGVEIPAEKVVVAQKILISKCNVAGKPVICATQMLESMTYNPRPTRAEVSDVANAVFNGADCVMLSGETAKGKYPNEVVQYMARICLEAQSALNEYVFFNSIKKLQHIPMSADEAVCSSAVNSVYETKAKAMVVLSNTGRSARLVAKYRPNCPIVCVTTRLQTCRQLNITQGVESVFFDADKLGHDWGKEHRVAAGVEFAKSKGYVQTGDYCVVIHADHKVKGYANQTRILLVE
Sequence of Alpha-galactosidase A (Homo sapiens) (P06280 whole entry, looked up): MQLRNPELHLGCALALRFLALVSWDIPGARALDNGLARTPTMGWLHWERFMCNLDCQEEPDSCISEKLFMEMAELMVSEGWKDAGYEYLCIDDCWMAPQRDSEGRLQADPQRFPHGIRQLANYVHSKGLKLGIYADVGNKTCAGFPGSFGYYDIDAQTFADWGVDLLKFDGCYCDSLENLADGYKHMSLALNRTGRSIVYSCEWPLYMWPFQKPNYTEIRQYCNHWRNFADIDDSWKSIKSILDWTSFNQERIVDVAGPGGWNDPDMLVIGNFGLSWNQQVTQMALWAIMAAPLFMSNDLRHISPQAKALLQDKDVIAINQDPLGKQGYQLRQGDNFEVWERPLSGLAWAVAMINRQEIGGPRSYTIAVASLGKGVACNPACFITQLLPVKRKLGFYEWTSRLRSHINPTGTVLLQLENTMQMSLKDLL
Sequence of Glucocorticoid receptor (Homo sapiens) (P04150 whole entry, looked up, the tested form may be a part): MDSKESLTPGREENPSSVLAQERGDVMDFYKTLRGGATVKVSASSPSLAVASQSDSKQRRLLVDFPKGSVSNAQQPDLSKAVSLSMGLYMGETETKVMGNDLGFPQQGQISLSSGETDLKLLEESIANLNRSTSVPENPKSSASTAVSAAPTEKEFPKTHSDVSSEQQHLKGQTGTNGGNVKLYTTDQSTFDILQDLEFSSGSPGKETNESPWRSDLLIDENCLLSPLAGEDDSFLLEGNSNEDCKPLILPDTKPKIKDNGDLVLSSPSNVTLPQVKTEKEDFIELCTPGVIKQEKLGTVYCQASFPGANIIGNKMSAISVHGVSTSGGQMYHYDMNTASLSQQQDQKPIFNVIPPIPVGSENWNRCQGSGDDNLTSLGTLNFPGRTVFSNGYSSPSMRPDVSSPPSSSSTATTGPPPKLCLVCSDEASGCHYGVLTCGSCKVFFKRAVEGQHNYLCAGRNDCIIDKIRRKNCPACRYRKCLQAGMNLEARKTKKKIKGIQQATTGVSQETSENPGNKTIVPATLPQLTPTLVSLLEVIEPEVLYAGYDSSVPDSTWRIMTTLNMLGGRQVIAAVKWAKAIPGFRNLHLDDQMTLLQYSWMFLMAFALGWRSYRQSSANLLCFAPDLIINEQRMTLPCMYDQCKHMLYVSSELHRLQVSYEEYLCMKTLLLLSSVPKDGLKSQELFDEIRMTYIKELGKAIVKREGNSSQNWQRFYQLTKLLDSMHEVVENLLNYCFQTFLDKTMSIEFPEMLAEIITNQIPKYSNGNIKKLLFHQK
Sequence of Cytochrome P450 1A2 (Homo sapiens) (P05177 whole entry, looked up): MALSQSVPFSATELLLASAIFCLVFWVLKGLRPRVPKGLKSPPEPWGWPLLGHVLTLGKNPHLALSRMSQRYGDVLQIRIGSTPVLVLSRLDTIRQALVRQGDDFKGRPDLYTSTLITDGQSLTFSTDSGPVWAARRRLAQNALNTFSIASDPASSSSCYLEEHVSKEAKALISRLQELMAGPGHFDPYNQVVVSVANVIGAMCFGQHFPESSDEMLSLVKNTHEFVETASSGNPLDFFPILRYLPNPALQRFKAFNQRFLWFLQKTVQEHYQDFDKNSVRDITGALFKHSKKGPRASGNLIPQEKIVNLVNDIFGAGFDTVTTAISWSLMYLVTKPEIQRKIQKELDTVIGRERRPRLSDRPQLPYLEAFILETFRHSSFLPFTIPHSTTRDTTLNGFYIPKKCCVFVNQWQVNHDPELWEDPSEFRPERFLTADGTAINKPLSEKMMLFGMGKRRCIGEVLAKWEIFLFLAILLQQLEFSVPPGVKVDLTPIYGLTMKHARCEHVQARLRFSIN
Sequence of Guanine nucleotide-binding protein G(i) subunit alpha-1 (Homo sapiens) (P63096 whole entry, looked up): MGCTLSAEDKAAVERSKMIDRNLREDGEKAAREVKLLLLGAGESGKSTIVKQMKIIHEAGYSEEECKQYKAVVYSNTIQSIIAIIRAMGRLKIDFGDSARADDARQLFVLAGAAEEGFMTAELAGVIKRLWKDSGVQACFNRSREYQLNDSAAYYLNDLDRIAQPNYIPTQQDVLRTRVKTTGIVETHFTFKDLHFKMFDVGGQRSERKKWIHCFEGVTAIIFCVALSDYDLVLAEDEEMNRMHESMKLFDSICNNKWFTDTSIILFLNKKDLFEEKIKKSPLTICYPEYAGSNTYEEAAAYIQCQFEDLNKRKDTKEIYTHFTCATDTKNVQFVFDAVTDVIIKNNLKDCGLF
Sequence of Ubiquitin carboxyl-terminal hydrolase 1 (Homo sapiens) (O94782 whole entry, looked up): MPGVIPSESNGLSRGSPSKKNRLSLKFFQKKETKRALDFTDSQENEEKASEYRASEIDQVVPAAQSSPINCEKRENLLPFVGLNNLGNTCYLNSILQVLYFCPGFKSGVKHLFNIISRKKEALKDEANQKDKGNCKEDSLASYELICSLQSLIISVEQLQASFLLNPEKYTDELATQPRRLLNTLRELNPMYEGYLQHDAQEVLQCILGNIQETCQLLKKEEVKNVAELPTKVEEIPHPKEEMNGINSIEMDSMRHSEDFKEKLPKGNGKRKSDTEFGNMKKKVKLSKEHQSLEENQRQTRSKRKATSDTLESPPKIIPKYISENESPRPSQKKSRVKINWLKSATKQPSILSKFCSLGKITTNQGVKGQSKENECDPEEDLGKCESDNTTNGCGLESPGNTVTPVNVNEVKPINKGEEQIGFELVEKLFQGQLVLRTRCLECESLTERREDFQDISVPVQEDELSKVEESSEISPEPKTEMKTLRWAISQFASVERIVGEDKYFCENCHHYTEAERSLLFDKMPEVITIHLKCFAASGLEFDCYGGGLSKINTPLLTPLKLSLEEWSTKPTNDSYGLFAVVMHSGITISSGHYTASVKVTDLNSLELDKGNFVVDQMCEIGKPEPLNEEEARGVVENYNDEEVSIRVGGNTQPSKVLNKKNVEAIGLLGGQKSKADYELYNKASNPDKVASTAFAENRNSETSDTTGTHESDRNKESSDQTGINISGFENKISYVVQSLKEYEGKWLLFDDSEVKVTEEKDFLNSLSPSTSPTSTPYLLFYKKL

Cc1nccn1CC1CCC2C(C1=O)c1ccccc1N2C (stereo unspecified)
inactive: Potency [1] | Potency [2]

CNC(=O)[C@H]1O[C@@H](n2cnc3c(NCc4cccc(I)c4)nc(Cl)nc32)[C@H](O)[C@@H]1O
inactive: Potency [1] | Potency [2]

CC(=O)NCC(=O)N[C@H](CCC(=O)O)C(=O)O (HELM PEPTIDE1{[ac].G.[dE]}$$$$V2.0)
inactive: Potency [3] > 46 µM | Potency [4] | activity change, negative = inhibition [5] 3.36% | Potency [6] | Potency [1] | Potency [2]
9.84%: max response [5, 22]
6.18%: max response [5, 21]

C[C@H](CCC(=O)O)[C@H]1CC[C@H]2[C@H]3C(CC[C@]12C)[C@@]1(C)CC[C@@H](O)C[C@H]1C[C@H]3O (stereo partly specified)
5.28%: max response [5, 22]
14.2%: max response [5, 21]
inactive: activity change, negative = inhibition [5] -7.53% | Potency [7] | Potency [6] | Potency [1] | Potency [2]

C[C@@]12C(=O)OC(=O)[C@@]1(C)[C@@H]1CC[C@@H]2O1
active: Potency [8] 31.6 µM
inactive: Potency [3] > 46 µM | Potency [9] > 46 µM | Potency [4] | Potency [10] | Potency [7] | Potency [6] | Potency [1] | Potency [2]

CCN(CC)CC1CCN(c2ncc3ncnc(Nc4ccc(F)c(Cl)c4)c3n2)CC1
inactive: Potency [1] | Potency [2]

CCC(C)(C)C(=O)O[C@@H]1C[C@@H](C)C=C2C=C[C@H](C)[C@H](CC[C@@H]3C[C@@H](O)CC(=O)O3)[C@H]21
inactive: Potency [3] > 46 µM | Potency [9] > 46 µM | Potency [11] | Potency [6] | Potency [1] | Potency [2]

CCOC(=O)C1=C(C)NC(C)=C(C(=O)OC)[C@H]1c1cccc([N+](=O)[O-])c1
active: Potency [8] 15.8 µM | Potency [16] 1.26 µM and 251 nM
inactive: activity change, negative = inhibition [12] -24.5% | activity change, negative = inhibition [13] -17% | activity, negative = inhibition [14] 17.9% | outcome [15] | Potency [17] | outcome [18] | outcome [19] | Potency [6] | Potency [1] | Potency [2]

CCn1ccnc1C[C@@H]1COc2ccccc2O1
active: Potency [8] 15.8 µM | Potency [20] 1.58 µM
inactive: activity change, negative = inhibition [12] -10% | activity, negative = inhibition [14] -3.71% | Potency [3] > 46 µM | Potency [9] > 46 µM | Potency [11] | Potency [4] | outcome [15] | Potency [17] | outcome [18] | outcome [19] | Potency [6] | Potency [1] | Potency [2]

C[C@@H](/C=C\c1cccc(Oc2ccc(F)cc2)c1)N(O)C(N)=O
inactive: activity change, negative = inhibition [12] -29.9% | activity change, negative = inhibition [13] -4.07% | activity, negative = inhibition [14] 13.8% | Potency [4] | outcome [15] | Potency [10] | Potency [17] | outcome [18] | outcome [19] | Potency [6] | Potency [1] | Potency [2]
active: Potency [8] 1 µM and 158 nM | Potency [20] 25.1 µM | Potency [16] 1.58 µM and 3.98 µM

N#CC(=C(/N)Sc1ccccc1N)/C(C#N)=C(/N)Sc1ccccc1N
active: activity change, negative = inhibition [12] -84.2% | Potency [8] 12.6 µM and 31.6 µM
inactive: Potency [3] > 46 µM | Potency [9] > 46 µM | Potency [11] | Potency [4] | outcome [15] | Potency [10] | Potency [17] | outcome [18] | outcome [19] | Potency [1] | Potency [2]

CCNC(=O)[C@H]1O[C@H](n2cnc3c(N)nc(NCCc4ccc(CCC(=O)O)cc4)nc32)[C@@H](O)[C@@H]1O
-14.7%: max response [5, 21]
-19.8%: max response [5, 22]
inactive: Potency [3] > 46 µM | Potency [4] | activity change, negative = inhibition [5] -4.61% | Potency [7] | Potency [6] | Potency [1] | Potency [2]

N[C@@](C(=O)O)(c1ccc(P(=O)(O)O)cc1)C1CC1
3.93%: max response [5, 21]
-1.11%: max response [5, 22]
inactive: Potency [3] > 46 µM | Potency [11] | activity change, negative = inhibition [5] -7.82% | Potency [6] | Potency [1] | Potency [2]

C[N+](C)(CCCCCC[N+](C)(C)CCCN1C(=O)c2ccccc2C1=O)CCCN1C(=O)c2ccccc2C1=O
-18.6%: max response [5, 21]
inactive: Potency [9] > 46 µM | activity change, negative = inhibition [5] -4.59% | Potency [7] | Potency [6] | Potency [1] | Potency [2]
-20.9%: max response [5, 22]

NC1(C(=O)O)CCC1
-13.7%: max response [5, 22]
-18.5%: max response [5, 21]
inactive: Potency [3] > 46 µM | Potency [11] | Potency [4] | activity change, negative = inhibition [5] 3.54% | Potency [7] | Potency [6] | Potency [1] | Potency [2]
